The campaign covered roughly 5,500 compounds. About 2,000 (36%) were called active. Inconclusive results (about 18%) are left out. No stated cut-off is given here; in the data, active means normalized growth mostly below about 0.91 (no sharp cut-off); inconclusive means no clear call, values can overlap the other calls; inactive means mostly above about 0.92. The list shows a part of the results.
Test: chemical genetic growth profiling, strain panel (AID 1159580);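 further: tested at 20 µM; growth read once vehicle control cultures reached saturation at 30 °C; 1 = growth at the plate median or of vehicle wells; lower values mean less growth of the strain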
Conditions: S. cerevisiae deletion strains, growth OD

Measured: normalized growth

CN(C)[C@@H]1C(=O)C(C(=O)NCN2CCCC2)=C(O)[C@@]2(O)C(=O)C3=C(O)c4c(O)cccc4[C@@](C)(O)[C@H]3C[C@@H]12
inactive: locus YAL021C, strain ccr4, active compounds read low 0.935 | locus YAL026C, strain drs2, active compounds read low 0.976 | locus YAL030W, strain snc1, active compounds read low 0.994 | locus YBL061C, strain skt5, active compounds read low 0.999 | locus YBR009C, strain hhf1, active compounds read low 0.965 | locus YBR023C, strain chs3, active compounds read low 0.992 | locus YBR171W, strain sec66, active compounds read low 1.02 | locus YBR231C, strain swc5, active compounds read low 0.974 | locus YBR279W, strain paf1, active compounds read low 1 | locus YCL011C, strain gbp2, active compounds read low 0.94 | locus YCL016C, strain dcc1, active compounds read low 0.997 | locus YCL061C, strain MRC1, active compounds read low 0.997 | locus YCL069W, strain vba3, active compounds read low 1.02 | locus YCR088W, strain abp1, active compounds read low 1.01 | locus YDL005C, strain med2, active compounds read low 1.04 | locus YDL040C, strain nat1, active compounds read low 1.02 | locus YDR001C, strain nth1, active compounds read low 1.01 | locus YDR069C, strain doa4, active compounds read low 0.942 | locus YDR137W, strain rgp1, active compounds read low 0.922 | locus YDR159W, strain sac3, active compounds read low 1.04 | locus YDR195W, strain ref2 1.11 | locus YDR297W, strain sur2, active compounds read low 0.985 | locus YDR334W, strain swr1, active compounds read low 0.994 | locus YDR335W, strain msn5, active compounds read low 1 | locus YDR392W, strain spt3, active compounds read low 0.908 | locus YEL037C, strain rad23, active compounds read low 1 | locus YEL061C, strain CIN8 (second series), active compounds read low 1.01 | locus YER015W, strain faa2, active compounds read low 0.99 | locus YER016W, strain bim1, active compounds read low 1.02 | locus YER111C, strain swi4, active compounds read low 1.01 | locus YER155C, strain BEM2 (second series), active compounds read low 0.926 | locus YFR010W, strain ubp6, active compounds read low 0.985 | locus YGL167C, strain pmr1, active compounds read low 1 | locus YGL173C, strain kem1, active compounds read low 1.01 | locus YGL227W, strain vid30, active compounds read low 1.03 | locus YGL240W, strain doc1, active compounds read low 0.987 | locus YGL253W, strain hxk2, active compounds read low 1.01 | locus YHR013C, strain ard1, active compounds read low 1 | locus YHR027C, strain rpn1, active compounds read low 0.995 | locus YHR030C, strain SLT2, active compounds read low 1.03 | locus YHR079C, strain IRE1, active compounds read low 1.01 | locus YHR142W, strain chs7, active compounds read low 1 | locus YJL092W, strain hpr5, active compounds read low 1.01 | locus YJL095W, strain BCK1 (second series), active compounds read low 0.994 | locus YJL095W, strain BCK1, active compounds read low 0.992 | locus YJL115W, strain asf1, active compounds read low 1.01 | locus YJL129C, strain trk1, active compounds read low 1.03 | locus YJL154C, strain vps35, active compounds read low 1.02 | locus YJL164C, strain tpk1, active compounds read low 0.937 | locus YJL166W, strain qcr8, active compounds read low 0.944 | locus YJL187C, strain SWE1, active compounds read low 0.994 | locus YJR066W, strain TOR1, active compounds read low 0.965 | locus YKL160W, strain elf1, active compounds read low 1 | locus YKR026C, strain gcn3, active compounds read low 1 | locus YKR091W, strain srl3, active compounds read low 1.02 | locus YLL001W, strain dnm1, active compounds read low 1.02 | locus YLL026W, active compounds read low 1 | locus YLL041C, strain sdh2, active compounds read low 1.01 | locus YLR027C, strain aat2, active compounds read low 0.984 | locus YLR113W, strain HOG1, active compounds read low 0.959 | locus YLR258W, strain gsy2, active compounds read low 0.967 | locus YLR262C, strain YPT6 (second series), active compounds read low 0.945 | locus YLR320W, strain mms22, active compounds read low 0.97 | locus YLR342W, strain FKS1, active compounds read low 1 | locus YLR370C, strain arc18, active compounds read low 1 | locus YLR384C, strain iki3, active compounds read low 1.01 | locus YML120C, strain ndi1, active compounds read low 0.936 | locus YMR125W, strain sto1, active compounds read low 1.03 | locus YMR129W, active compounds read low 1.01 | locus YMR205C, strain PFK2, active compounds read low 1.01 | locus YMR231W, strain pep5, active compounds read low 1.01 | locus YNL071W, strain lat1, active compounds read low 0.942 | locus YNL183C, strain NPR1, active compounds read low 0.946 | locus YNL209W, strain ssb2, active compounds read low 0.993 | locus YNL322C, strain KRE1 (second series), active compounds read low 1 | locus YNR049C, strain mso1, active compounds read low 1.01 | locus YOR070C, strain gyp1, active compounds read low 1 | locus YOR080W, strain dia2, active compounds read low 1.01 | locus YOR083W, strain WHI5, active compounds read low 0.978 | locus YOR231W, strain MKK1, active compounds read low 1.03 | locus YOR265W, strain rbl2, active compounds read low 1 | locus YOR270C, strain vph1, active compounds read low 0.977 | locus YOR290C, strain snf2, active compounds read low 0.991 | locus YPL051W, strain arl3, active compounds read low 0.949 | locus YPL078C, strain atp4, active compounds read low 1 | locus YPL106C, strain sse1, active compounds read low 0.95 | locus YPL240C, strain hsp82, active compounds read low 1.02 | locus YPL256C, strain CLN2, active compounds read low 1.01
active: locus YEL003W, strain gim4, active compounds read low 0.732 | locus YLR221C, strain rsa3, active compounds read low 0.907 | locus YLR357W, strain rsc2, active compounds read low 0.787 | locus YMR058W, strain fet3, active compounds read low 0.879 | locus YNL248C, strain rpa49, active compounds read low 0.796 | locus YOR001W, strain rrp6, active compounds read low 0.89 | locus YOR106W, strain vam3, active compounds read low 0.849

Source: PubChem BioAssay AID1159580 (chemical genetic matrix, 2015)
